In ChEMBL document CHEMBL4513216, “Probing the Open Global Health Chemical Diversity Library for Multistage-Active Starting Points for Next-Generation Antimalarials” (ACS Infect Dis, 2020) one finds INHIBITION data, which are given here for 110 compounds.

The whole screen tested about 65,000 compounds, of which about 2,100 (3.2%) showed an effect of 50% or more. The median lay at about -52%. What follows is part of a selection rich in strong results, with near analogues and random picks from the rest.

This assay has as its system Plasmodium falciparum. The assay can be described thus: Screen against P. falciparum Asexual Blood Stage (ABS), at 5uM. Type of assay: functional, Dd2. The conditions noted are these: tested at 5 uM.
As for `CC(O)CN1CCN(C(=O)c2cc3ccccc3n2C)CC1` (stereo not given), the INHIBITION is recorded as -75.1%. `CN(C)[C@@H]1C[C@@H](CO)N(C(=O)Nc2ccc(SC(F)(F)F)cc2)C1`: the INHIBITION is given as 7.77%.

`COc1ccc(CNCc2ccnc(N3CCCCC3)c2)cc1OC`: the INHIBITION is given as -9.72%. Next, `COc1ccc(CN2CCCCC2c2n[nH]cc2-c2cc(C)no2)cc1` (stereo not given): 35.5%. With `O=C(N[C@]12CC1CN(C(=O)c1ccco1)C2)c1cccc(F)c1` (stereo not given in full), the INHIBITION was found to be 27.4%. The same measure for `Clc1ccc(CN2CCC(C3CCN(Cc4cccnc4)CC3)C2)cc1` (stereo not given): 64.4%. Next, `CCc1ccc2nc(C)cc(C(=O)N[C@@H]3CNC[C@H]3O)c2c1`: -22%. Next, `C=Cn1ncc(CN2C[C@@H]3C[C@@H](O)CN3C[C@@H]2Cc2ccccc2)c1C`: -7.65%; `COc1ccc(OC)c(CN2CCC(c3cc(O)nc(C)n3)C2)c1` (stereo not given): -1.68%.

Turning to `CC(C)CC1CC(=O)Nc2c1cnn2Cc1ccco1` (stereo not given), the INHIBITION is given as -129%. In the case of `Cc1cc(CN(C)C2CCCN(Cc3noc(C)n3)C2)no1` (stereo not given), the INHIBITION is listed as -90.9%.

For the compound `Cc1ncc(-c2ccnc(N3CCC[C@@H]3CO)n2)c(-c2cccnc2)n1`, the INHIBITION was -23.8%. Next, `COCCN1C[C@@H]2CN(c3ncc(F)cn3)C[C@@H]2C1=O`: -65.7%. Regarding `CC(=O)N1CCCC1c1cccc(Cc2ccccc2F)n1` (stereo not given), the INHIBITION is -89.4%. The same measure for `CCn1c(=O)c2sccc2n(CC(=O)Nc2cccc(Cl)c2)c1=O`: -40%; for `c1coc(-c2noc(CN3CCCC(Cn4cncn4)C3)n2)c1` (stereo not given): -29%; for `c1ccc2c(c1)N(CC1CCOC1)CC21CCN(c2cnccn2)CC1` (stereo not given): 69.9%. Consider `CCC(CC)C(=O)N1CCC2(CC1)c1ccccc1[C@@H](OC)[C@@H]2O`, for which the INHIBITION was -1.77%. For the compound `COc1ccc(CN2CCc3sccc3C2C)cc1CN1CCOCC1` (stereo not given), the INHIBITION was 56.1%. Next, `CCOCC1CCN(C(=O)Nc2ccc3c(c2)CCCO3)C1` (stereo not given): -50.7%; `COc1cccc(CN2CCCC2c2cncc(Nc3nncs3)n2)c1` (stereo not given): -8.54%. The same measure for `Cc1nc(CN2CCN(C(=O)NC(C)c3cccnc3)CC2)cs1` (stereo not given): 56.3%; for `Cc1cnn(CC2CCN(CC(O)c3ccc(F)cc3)CC2)c1` (stereo not given): 29.3%; for `CN(C)CCCNC(=O)c1ccc(N(C)S(C)(=O)=O)cc1Cl`: -70.5%.

Regarding `CC(=O)NCCNCc1cn(CCN2CCSCC2)nc1C`, the INHIBITION is -18%. Next, `CCc1ccccc1Nc1noc2c1CN(C(=O)CNC(C)=O)CC2`: 45.1%; `Cc1ccc(S(=O)(=O)N2CC[C@@H](O)C2)c(F)c1`: -13.3%; `CCC(NC(=O)CN(C)Cc1ccc(C)o1)c1ccc(C)cc1` (stereo not given): 50.9%. `CCN(CC)CC1CN(Cc2ccc(C)s2)Cc2nccn2C1` (stereo not given): the INHIBITION is reported as 66.7%.

In the case of `O=C1CC2(CCN(Cc3ccoc3)CC2)CN1Cc1cc(F)cc(F)c1`, the INHIBITION was found to be 56.5%. Next, `COc1ccc(C2=Nn3c(CCCN)nnc3-c3ccccc3C2)cc1`: -100%. Next, `CC(C)CC(NCc1cscn1)c1ccccn1` (stereo not given): 32.3%; `CCC(=O)N1CCN(C(=O)CCn2cccn2)CC1`: -114%; `CN(C)c1cc(C(=O)N2CCCCC2Cn2cccn2)ccn1` (stereo not given): -202%. For the compound `CCN(Cc1nc(COC)no1)Cc1cc2ccc(F)cc2[nH]c1=O`, the INHIBITION is listed as 62.2%. Next, `COc1ccc(CN2C[C@H]3CN(Cc4ccncc4)C(=O)[C@H]3C2)cc1`: -22.1%. Turning to `O=C1CC2(CNCCN(C(=O)Nc3ccccc3)C2)CN1` (stereo not given), the INHIBITION was found to be -59.9%.

In the case of `COc1c(CNC2CCc3cc(Cl)ccc32)c(C)nn1C` (stereo not given), the INHIBITION was 21.4%. Next, `CC(C1CCN(Cc2ccc(OC(F)F)cc2)CC1)N1CCOCC1` (stereo not given): -26.3%. The same measure for `COc1cc(N2C[C@H]3CCC[C@@H](CN4CCCC4)[C@H]3C2)ncn1`: -13.2%.

Regarding `O=C(O)c1ccccc1-n1cnc(CN2CCc3ccccc32)c1`, the INHIBITION is listed as -68.5%. Regarding `CN(C)CCC1CCCCN1Cc1cnc(-c2ccccn2)nc1` (stereo not given), the INHIBITION is 38.9%. Next, `CCc1ccc(CN(Cc2ccco2)C(C)C(C)C)nc1` (stereo not given): -199%; `Cc1nnc(N2C[C@H]3OCC[C@H]3[C@H](C(=O)NCC3CC3)C2)s1`: 4.38%.

For `Cc1cc(N(C)CCCn2cccn2)nc(N)n1`, the INHIBITION was 26.7%.

With `CO[C@H]1CN(C(C)C)C[C@@H]1NC(=O)c1cc(COc2ccccc2)[nH]n1`, the INHIBITION stood at 57.2%. The same measure for `CC(C)N[C@@H]1CC[C@@H]1NC(=O)c1ccccc1OC(F)(F)C(F)F`: 54.4%.

Take `CC1CCN(c2nc3c(cnn3-c3ccccc3)c(=O)[nH]2)CC1`: the INHIBITION is recorded as -6.59%. Next, `CCC(C)Oc1ccc(CNCCNC(C)=O)cc1Cl` (stereo not given): -29.5%; `CN1CCN(S(=O)(=O)c2cccc(F)c2)c2cnccc21`: 13.2%; `Cc1nc(CN(C)C2CCN(Cc3ccc4ccccc4n3)C2)no1` (stereo not given): -24.6%. The same measure for `O=C(Cn1cc(I)cn1)N1CCCCCC1`: -34.7%.

In the case of `CN(C)Cc1cnc(C2CCN(C(=O)c3ccc(F)cc3)C2)[nH]1` (stereo not given), the INHIBITION is reported as -144%. With `CC(C)c1nnsc1CNC(=O)C1CCCN(C(=O)N(C)C)C1` (stereo not given), the INHIBITION was -18.2%. The same measure for `CNC(=O)c1cn2cc(-c3cccc(Cl)c3)n(CC3CC3)c(=O)c2n1`: 19.5%.

Regarding `CN(C)C(=O)C1CN(Cc2ccsc2)Cc2ccnn2C1` (stereo not given), the INHIBITION came out at -99.4%. As to `COc1cc(CNCc2ccc(C(C)O)cc2)cc2c1OCO2` (stereo not given), the INHIBITION is 9.88%. The same measure for `Cc1ccc(-c2nn(C)c(C(=O)O)c2Br)cc1`: -38.6%. In the case of `Cn1ccnc1Sc1ccc(N)cn1`, the INHIBITION is -78.1%.

As for `Fc1ccc(CNCC2Cn3nncc3CO2)cc1` (stereo not given), the INHIBITION is given as -21.1%. Next, `Cc1ccc(NC(=O)Cn2ncc(SCC(N)=O)c(Cl)c2=O)c(F)c1`: -57.4%; `COc1ccc2[nH]c3c(c2c1)CN(c1cc(NCCO)nc(N)n1)CC3`: -52.4%; `Cc1cccnc1CNC[C@H]1Cn2cc(-c3ccccc3)nc2CO1`: 30.8%. Next, `O=C(c1cocn1)N1C[C@@H]2CN(Cc3ccco3)CCO[C@@H]2C1`: -6.8%; `COCCNc1ccc(-c2noc([C@@H]3CCCN3)n2)cn1`: 39.8%. Next, `COCC(=O)N1C[C@H]2CN(Cc3cccc(F)c3)C(=O)[C@H]2C1`: -63.1%. Turning to `CC(O)CNc1c(NCc2ccco2)c(=O)c1=O` (stereo not given), the INHIBITION is recorded as -192%. The same measure for `N#Cc1cn(C2CC2)c(=O)n(CC(O)c2ccccc2C(F)(F)F)c1=O` (stereo not given): 51%; for `CCC(NC(=O)CN(C)Cc1ccc(C)o1)c1ccc(Br)cc1` (stereo not given): 37.3%; for `CCNC(=O)C1CCN(Cc2ccc(C(=O)Nc3nnc(C)s3)cc2)C1` (stereo not given): -162.2%. The same measure for `CCN(Cc1noc(CC(C)C)n1)Cc1cc2ccc(F)cc2[nH]c1=O`: -109%.

Consider `Cn1cc(CN2CCOC(c3cccc(-c4cncnc4)n3)C2)cn1` (stereo not given), for which the INHIBITION was -54.2%. Next, `COCc1ccccc1CNc1nnc(C)c(C)c1C#N`: -155%; `CC(C)c1nccc(CN2CCCC(O)(CN3CCCC3)C2)n1` (stereo not given): -69.7%; `COCCC(=O)NC1CCN(CC2(c3cccc(F)c3)CCCC2)CC1`: 69.1%. Next, `CC(C)c1nnc2n1CCN(C(=O)c1cc(Cl)c[nH]1)C2`: 5.02%. The same measure for `c1cnc(N2CCOC3(CCN(CC4CCOC4)CC3)C2)nc1` (stereo not given): -13%; for `CN(CCc1ccncc1)Cc1c(C2CCCC2)[nH]c2ncccc12`: -56.1%; for `COCCN1CC[C@@H](O)[C@@H]1Cc1ccccc1`: -32.4%.

On to `Fc1ccc(CCC2CCCN(Cc3c[nH]cn3)C2)c(F)c1` (stereo not given), for which the INHIBITION is listed as 61.6%. On to `C[C@@H]1CN(c2nc3c(cc2C(N)=O)CCC3)CC[C@@]1(O)C1CCC1`, for which the INHIBITION came out at -80.6%.

On to `Cn1c(CN2CC[C@](C)(O)C(C)(C)C2)cc2ccccc21`, for which the INHIBITION is -28.6%. The same measure for `CC(Cn1ccnc1)NC(=O)C1(c2ccc(F)cc2)CC1` (stereo not given): -96.5%; for `O=C(NC1CCNC1)C1(N2CCCCC2)Cc2ccccc2C1` (stereo not given): 33.8%.

`Fc1cccc(Cl)c1Cn1ncnc1CSCCN1CCCC1`: the INHIBITION worked out at 61.7%. For `CN1CCCC[C@@H]2[C@H]1[C@@H](c1ccccc1)CCN2S(=O)(=O)N1CCCC1`, the INHIBITION amounted to 52%.

Turning to `CN1CCN(Cc2ccc(Cl)cc2)CC1C(=O)O` (stereo not given), the INHIBITION is reported as -94.1%. Next, `O=C(O)c1ccnc(SCC(F)(F)F)c1`: -13.4%; `CCC[C@H]1CN(S(=O)(=O)N(C)Cc2ccccc2)C[C@@H]1N`: 68.1%; `CCn1cc2c(n1)CN(Cc1ccc(C)o1)CC2COCC1CC1` (stereo not given): -68.6%. The same measure for `CN(c1ccc(Cl)c(C(=O)NCCCN2CCOCC2)c1)S(C)(=O)=O`: -93.1%.

With `CNc1cncc(C2CCCN2Cc2ccn(C)n2)n1` (stereo not given), the INHIBITION is given as -1.9%. Next, `Cc1noc(Cl)c1CCC(=O)N1CCN(c2ncccn2)CC1`: -34.8%; `O=C(Nc1cnn(Cc2ccc(F)cc2Cl)c1)C1CC1`: -0.313%. Consider `CC(O)(CN1CCC(O)CC1)c1cccc(C(F)(F)F)c1` (stereo not given), for which the INHIBITION was 58%. The same measure for `CC(C)(C)c1nnc(CN2CCCC(Cn3cncn3)C2)o1` (stereo not given): -204%. Next, `CC(C)NC(=O)C1CN(C(=O)NCc2ccccc2)CC12CCOCC2` (stereo not given): -153%; `Cc1ccc(-c2cc(C(=O)NCCCc3csc(N)n3)[nH]n2)s1`: 66.5%; `c1csc(CN2CC3(CCN(Cc4ccsc4)C3)C2)n1`: -42.4%. Next, `O=C1C(NCc2nnc3n2CCCC3)CCN1c1ccccc1Cl` (stereo not given): -35.2%; `Cc1oc(C)c(C(=O)NCc2ccccc2CN(C)C)c1C`: 57.3%. Take `CCC(CO)N(Cc1ccc(C(=O)O)cc1)Cc1ccsc1` (stereo not given): the INHIBITION is given as -74.7%.

As to `Clc1cccc(C(CNCc2ccccn2)N2CCOCC2)c1` (stereo not given), the INHIBITION came to 53.1%. The same measure for `CC(C)(C)C(=O)N1CCC2(CNS(=O)(=O)c3cnccc3O2)C1` (stereo not given): -18.2%. Next, `CO[C@H]1CN(Cc2cc(Cn3cncn3)c(C)cc2C)CC[C@H]1N`: -28.2%; `Clc1ccc(C2(NCc3noc(C4CC4)n3)CCC2)cc1`: 16.7%. Next, `O=C(CCCOc1cccc(F)c1)N1CCCC(n2cccn2)C1` (stereo not given): -31.5%; `c1cnn(CC2CCCCN2Cc2cn3ccsc3n2)c1` (stereo not given): -19.1%; `Cc1n[nH]c(C)c1C1COCCN1c1ncnc2sccc12` (stereo not given): -34.7%.

Regarding `Cc1cc(C(=O)N2CCc3ncnc(-c4cnn(C)c4)c3CC2)c(C)o1`, the INHIBITION was -23.2%.
